Laboratory results: PMC7826789 (International Journal of Molecular Sciences, 2021)

Legend:
Details in all cases: Compound Concentration (nM):1000
[1] = test system: FGFR3
[2] = test system: FGFR4
[3] = test system: FGR
[4] = test system: FLT1
[5] = test system: FLT3(D835H)
[6] = test system: FLT3(D835V)
[7] = test system: FLT3(D835Y)
[8] = test system: FLT3(ITD)
[9] = test system: FLT3(ITD,D835V)
[10] = test system: FLT3(ITD,F691L)
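Further: KINOMEscan scanMAX binding as percent activity remaining versus control; lower means stronger binding.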

## CN(C)CCNC(=O)Nc1ccc(N(C)c2ccnc(Nc3ccc(CS(C)(=O)=O)cc3)n2)cc1.Cl [GW830900A]
[1]
  Percent Control: 100%
[2]
  Percent Control: 100%
[3]
  Percent Control: 100%
[4]
  Percent Control: 61%
[5]
  Percent Control: 32%
[6]
  Percent Control: 6.3%
[7]
  Percent Control: 35%
[8]
  Percent Control: 8.3%
[9]
  Percent Control: 22%
[10]
  Percent Control: 19%

## CCn1c(-c2nonc2N)nc2c(C#CC(C)(C)O)nc(OCCNC)cc21.Cl [GSK949675]
[1]
  Percent Control: 100%
[2]
  Percent Control: 100%
[3]
  Percent Control: 100%
[4]
  Percent Control: 100%
[5]
  Percent Control: 43%
[6]
  Percent Control: 83%
[7]
  Percent Control: 30%
[8]
  Percent Control: 100%
[9]
  Percent Control: 100%
[10]
  Percent Control: 22%

## CC(C)COC(=O)c1ccc2c(c1)/C(=C/Nc1ccc(S(N)(=O)=O)cc1)C(=O)N2 [GW416981X]
[1]
  Percent Control: 100%
[2]
  Percent Control: 100%
[3]
  Percent Control: 99%
[4]
  Percent Control: 83%
[5]
  Percent Control: 1.6%
[6]
  Percent Control: 0%
[7]
  Percent Control: 1.1%
[8]
  Percent Control: 3%
[9]
  Percent Control: 0%
[10]
  Percent Control: 0%

## COC(=O)Nc1nc2ccc(Oc3ccc(NC(=O)Nc4cc(C(F)(F)F)ccc4F)cc3)cc2s1.Cl [GW693917A]
[1]
  Percent Control: 70%
[2]
  Percent Control: 91%
[3]
  Percent Control: 71%
[4]
  Percent Control: 3%
[5]
  Percent Control: 2.3%
[6]
  Percent Control: 13%
[7]
  Percent Control: 24%
[8]
  Percent Control: 4.3%
[9]
  Percent Control: 83%
[10]
  Percent Control: 44%

## NS(=O)(=O)c1ccc(N/N=C2\C(=O)Nc3ccc(C(=O)NCc4ccncc4)cc32)cc1 [GW300657X]
[1]
  Percent Control: 82%
[2]
  Percent Control: 100%
[3]
  Percent Control: 100%
[4]
  Percent Control: 80%
[5]
  Percent Control: 52%
[6]
  Percent Control: 0%
[7]
  Percent Control: 46%
[8]
  Percent Control: 64%
[9]
  Percent Control: 0.6%
[10]
  Percent Control: 17%

## CN(C)c1cc2c(Nc3ccc4c(cnn4Cc4ccccc4)c3)ncnc2cn1 [GW282974X]
[1]
  Percent Control: 100%
[2]
  Percent Control: 84%
[3]
  Percent Control: 73%
[4]
  Percent Control: 94%
[5]
  Percent Control: 85%
[6]
  Percent Control: 59%
[7]
  Percent Control: 100%
[8]
  Percent Control: 82%
[9]
  Percent Control: 100%
[10]
  Percent Control: 100%

## COc1cc(C=NNc2ncnc3c2cnn3-c2ccccc2)ccc1O [GW513184X]
[1]
  Percent Control: 100%
[2]
  Percent Control: 100%
[3]
  Percent Control: 80%
[4]
  Percent Control: 100%
[5]
  Percent Control: 12%
[6]
  Percent Control: 3%
[7]
  Percent Control: 9.4%
[8]
  Percent Control: 30%
[9]
  Percent Control: 16%
[10]
  Percent Control: 46%

## COc1cc2ncnc(Nc3ccc4c(cnn4Cc4ccccc4)c3)c2cc1OC.Cl [GW282449A]
[1]
  Percent Control: 100%
[2]
  Percent Control: 100%
[3]
  Percent Control: 68%
[4]
  Percent Control: 100%
[5]
  Percent Control: 68%
[6]
  Percent Control: 34%
[7]
  Percent Control: 83%
[8]
  Percent Control: 96%
[9]
  Percent Control: 90%
[10]
  Percent Control: 100%

## COc1cc(N2CCN(C(C)C)CC2)ccc1Nc1nc(Nc2ccc(F)cc2C(=O)NC[C@@H](O)CO)c2cc[nH]c2n1 [GSK1392956A]
[1]
  Percent Control: 97%
[2]
  Percent Control: 95%
[3]
  Percent Control: 81%
[4]
  Percent Control: 94%
[5]
  Percent Control: 100%
[6]
  Percent Control: 69%
[7]
  Percent Control: 68%
[8]
  Percent Control: 88%
[9]
  Percent Control: 79%
[10]
  Percent Control: 40%

## CN1CCN(C(=O)c2ccc(NC(=O)Nc3ccc(N(C)c4ccnc(Nc5ccc(CS(C)(=O)=O)cc5)n4)cc3)cc2)CC1.Cl [GW830263A]
[1]
  Percent Control: 100%
[2]
  Percent Control: 100%
[3]
  Percent Control: 57%
[4]
  Percent Control: 0.4%
[5]
  Percent Control: 0.8%
[6]
  Percent Control: 1.2%
[7]
  Percent Control: 5.3%
[8]
  Percent Control: 0.3%
[9]
  Percent Control: 8.9%
[10]
  Percent Control: 6.8%
